Source: PubChem BioAssay
UGM FP inh: blocks M. tuberculosis UGM enzyme; purified UGM, fluorescence polarization probe displacement; inhibition, % at 10 µM; 320,000 compounds, 0.06% hits; AID 504406; in the data active = inhibition above about 10%, passing the limit was not always enough; inconclusive = no clear call, values can overlap the other calls
GDH-TPI counter: inhibits GDH-TPI coupling enzymes, artifact for Mtb FBA screen; inhibition, % at 4.8 µM; GDH-TPI coupled enzyme counterscreen, NADH absorbance; 360,000 compounds, 1.2% hits; in the data active = inhibition above about 30%;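 note: 0% = DMSO wells and 100% = wells lacking the enzyme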
Rv3671c inh: inhibits the M. tuberculosis serine protease Rv3671c | AID 2606 | 320,000 compounds, 0.048% hits | inhibition, % at 5.96 µM | P9WHR9;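 note: extracellular domain of Rv3671c used as enzyme; 0% = enzyme with DMSO and 100% = no enzyme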
Mtb FBA inh: inhibitors of M. tuberculosis fructose-bisphosphate aldolase; P9WQA3; inhibition, % at 1 µM; purified M. tuberculosis FBA, fluorescence read-out; 360,000 compounds, 2.3% hits; in the data active = inhibition above about 27%;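 note: 0% = vehicle and 100% = reference inhibitor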
Target sequence (P9WQA3 whole entry, looked up): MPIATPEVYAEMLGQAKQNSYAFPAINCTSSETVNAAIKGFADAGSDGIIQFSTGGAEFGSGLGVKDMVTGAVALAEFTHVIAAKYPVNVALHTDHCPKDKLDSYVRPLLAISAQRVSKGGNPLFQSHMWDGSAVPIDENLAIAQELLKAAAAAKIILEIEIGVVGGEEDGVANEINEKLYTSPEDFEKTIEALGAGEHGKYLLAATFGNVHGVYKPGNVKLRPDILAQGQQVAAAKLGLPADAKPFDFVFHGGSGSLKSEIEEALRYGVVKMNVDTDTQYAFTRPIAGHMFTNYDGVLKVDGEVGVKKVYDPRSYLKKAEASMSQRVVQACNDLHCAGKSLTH
Mtb betalactam: beta-lactam sensitization of Mtb H37Rv. M. tuberculosis H37Rv growth with meropenem, percent inhibition. inhibition, % at 25 µM. 330,000 compounds, 0.27% hits. AID 434955; call rule not given here;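 note: growth measured after seven days incubation then overnight dye step; 0% = bacteria only wells and 100% = bacteria with antibiotic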
Rv3671c confirm: confirmation of M. tuberculosis Rv3671c protease inhibitors; shares compounds with Rv3671c inh; inhibition, % at 5.96 µM; 140 compounds, 40% hits; AID 2761
Numbers without * were called inactive. An excerpt weighted towards active compounds, which were near 3.5% of everything screened. Cut-off read from the data, not from the text of the source, unless noted: active = inhibition above about 38%; inactive = the rest.

Screening CC(=O)Oc1ccc2c(c1)Oc1cc(OC(C)=O)ccc1C21OC(=O)c2ccccc21 returned UGM FP inh inconclusive, GDH-TPI counter -4.6, Rv3671c inh 121.5*, Mtb FBA inh -5.7, Mtb betalactam 5.3 and Rv3671c confirm 122.5*.
O=C1c2ccccc2-c2onc3ccc(NCc4ccco4)c1c23 was read as UGM FP inh 12.2*, GDH-TPI counter 19.1, Rv3671c inh 106.5*, Mtb FBA inh -4.5, Mtb betalactam 22.3 and Rv3671c confirm 81.0*.
O=C(NCc1nc2ccccc2[nH]1)c1ccc(S(=O)(=O)N2CCOCC2)cc1 was read as UGM FP inh -2.7, GDH-TPI counter 8.8, Rv3671c inh 9.6, Mtb FBA inh 1.6 and Mtb betalactam -12.0.
`CCOc1ccc(C(=O)NCC(=O)OCC(=O)N2C(C)CCCC2C)cc1` (configuration not stated) gave UGM FP inh 0.6, GDH-TPI counter 6.2, Rv3671c inh 0.1, Mtb FBA inh 2.3 and Mtb betalactam -4.6.
For Cc1n[nH]c(=O)c2c(NC(=O)CSc3nc4ccccc4c(=O)n3CCCOC(C)C)oc(C)c12 the results were UGM FP inh 0.5, GDH-TPI counter -2.4, Rv3671c inh 91.9*, Mtb FBA inh 2.2, Mtb betalactam -1.4 and Rv3671c confirm -1.5.
`CCC(Oc1ccccc1)C(=O)Nc1nnc(S(=O)(=O)N2CCCC2)s1` (configuration not stated) gave UGM FP inh -0.6, GDH-TPI counter 3.3, Rv3671c inh 8.4, Mtb FBA inh 0.8 and Mtb betalactam 8.5.
Cc1cccn2cc(CCNS(=O)(=O)c3cccc([N+](=O)[O-])c3)nc12 was read as UGM FP inh -2.1, GDH-TPI counter 2.4, Rv3671c inh 6.6, Mtb FBA inh 4.6 and Mtb betalactam -2.6.
For CCc1nnc(NC(=O)CSCc2cc(=O)n3ccsc3n2)s1 the results were UGM FP inh -1.7, GDH-TPI counter 7.0, Rv3671c inh 0.1, Mtb FBA inh -0.6 and Mtb betalactam 1.0.
`O=c1cc(CN2CCN(C/C=C/c3ccccc3)CC2)c2cc(O)c(-c3ccccc3)cc2o1` gave UGM FP inh -2.4, GDH-TPI counter 0.0, Rv3671c inh 0.5, Mtb FBA inh -0.3 and Mtb betalactam 22.1.
For O=C(CSc1c(F)c(F)cc(F)c1F)Nc1ccc(C2SCCS2)cc1 the results were UGM FP inh 1.4, GDH-TPI counter -2.9, Rv3671c inh 164.2*, Mtb FBA inh 2.1, Mtb betalactam 2.9 and Rv3671c confirm -5.3.
Screening COc1ccc(OC)c(-c2c3cc(O)c(=O)cc-3oc3cc(O)c(O)cc23)c1 returned UGM FP inh 5.3, GDH-TPI counter 12.6, Rv3671c inh 62.7*, Mtb FBA inh -7.7, Mtb betalactam 24.2 and Rv3671c confirm 76.3*.
`CC1=C(C(N)=O)C(c2cccs2)n2nc(-c3cccc(C)c3)nc2N1` (configuration not stated) gave UGM FP inh -0.5, GDH-TPI counter 9.9, Rv3671c inh 43.2*, Mtb FBA inh 4.5, Mtb betalactam 5.2 and Rv3671c confirm 52.5*.
Screening O=C(CSc1nc2ccc(Cl)cc2[nH]1)Nc1ccc2[nH]c(=O)[nH]c2c1 returned UGM FP inh 0.1, GDH-TPI counter 12.8, Rv3671c inh -2.5, Mtb FBA inh 6.3 and Mtb betalactam 96.2.
For COc1cc2c(cc1OC)CN(C(=O)c1ccc3[nH]c(C)c(C)c3c1)CC2 the results were UGM FP inh 2.5, GDH-TPI counter 9.8, Rv3671c inh -3.6, Mtb FBA inh 0.3 and Mtb betalactam -10.0.
CCOC(=O)c1cc(-c2ccccc2C)nn1CC1CC(c2ccc(OC)cc2)=NO1 (configuration not stated) was read as UGM FP inh -1.0, GDH-TPI counter 0.0, Rv3671c inh -8.1, Mtb FBA inh -1.8 and Mtb betalactam 12.5.
For Cn1c(=O)cc2c3c(c(N4CCCCC4)ccc31)C(=O)c1ccccc1-2 the results were UGM FP inh 1.9, GDH-TPI counter 24.4, Rv3671c inh 51.7*, Mtb FBA inh -2.5, Mtb betalactam 8.0 and Rv3671c confirm 36.2.
For CC(C(=O)OCC(=O)NC1CCCCC1)N1C(=O)c2ccccc2C1=O (configuration not stated) the results were UGM FP inh -0.4, GDH-TPI counter -3.6, Rv3671c inh 3.5, Mtb FBA inh -2.2 and Mtb betalactam 2.2.
Screening CC(=O)Nc1cccc(-c2ccnc3c2CC(C(=O)Nc2ccc4c(c2)OCO4)O3)c1 (configuration not stated) returned GDH-TPI counter 3.5 and Mtb FBA inh -3.7.
Screening CCNc1ccc2noc3c2c1C(=O)c1ccccc1-3 returned UGM FP inh 11.8*, GDH-TPI counter 1.5, Rv3671c inh 129.8*, Mtb FBA inh -3.4, Mtb betalactam 45.9 and Rv3671c confirm 126.0*.
`CCN(CC)C(=O)C1c2ccccc2Oc2ccccc21` gave UGM FP inh 46.7*, GDH-TPI counter 13.0, Rv3671c inh 73.5*, Mtb FBA inh 3.1, Mtb betalactam -24.1 and Rv3671c confirm 8.3.
For CCOC(=O)C(=O)Nc1cc(C)on1 the results were UGM FP inh -0.3, GDH-TPI counter -4.9, Rv3671c inh -4.1, Mtb FBA inh 6.8 and Mtb betalactam 6.3.
For CCN1C(=O)C(CC(=O)Nc2ccc(F)cc2)N(CCc2ccc(OC)cc2)C1=S (configuration not stated) the results were UGM FP inh 0.4, GDH-TPI counter 4.2, Rv3671c inh 50.6*, Mtb FBA inh 1.4, Mtb betalactam 3.1 and Rv3671c confirm -11.7.
For Cc1cc(NC(=O)NC(=O)c2ccccc2NC(=O)C(C)N)ccc1Oc1ncc(Br)cn1 (configuration not stated) the results were GDH-TPI counter 7.8 and Mtb FBA inh -2.4.
Screening C=CCNC(=O)COc1cc(C)ccc1C returned UGM FP inh 0.4, GDH-TPI counter 4.9, Rv3671c inh 0.8, Mtb FBA inh -0.1 and Mtb betalactam -3.7.
For O=C1CCCC2=C1C(c1ccc(Cl)cc1)C1C(=O)c3ccccc3C1=N2 (configuration not stated) the results were UGM FP inh 0.2, GDH-TPI counter 11.3, Rv3671c inh 39.8*, Mtb FBA inh 1.6, Mtb betalactam 8.7 and Rv3671c confirm 3.0.
Screening N#CC(C#N)=C1C=C2C=C(N3CCCCC3)CCC2CC1 (configuration not stated) returned UGM FP inh -8.3, Rv3671c inh 51.1*, Mtb betalactam -1.4 and Rv3671c confirm 36.3.
For Cc1c(N(C)S(=O)(=O)c2ccc(Cl)c(C(=O)NCC(C)(C)N3CCOCC3)c2)c(=O)n(-c2ccccc2)n1C the results were GDH-TPI counter 4.2 and Mtb FBA inh -1.0.
CC1=NN(c2ccccc2)C(=O)/C1=C/c1c(O)n(-c2ccc(F)c(Cl)c2)[nH]c1=O was read as UGM FP inh -1.9, Rv3671c inh 48.4*, Mtb betalactam 1.5 and Rv3671c confirm 14.9.
